Molecules are shown by their SMILES. This is part of a sample that, as a whole, favours compounds with a hit. Of some 83,000 tested, about 20% had one in any assay.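 Cells were grown in 96-well plates and exposed to the test compound at a single concentration for 48 hours; results are reported as percent growth, with values below 10 considered active.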 A number with no mark means an inactive call.

The test system of this test is MDA-MB-468 breast. Description: NCI-60 one-dose screen, 48 h (100 = growth as untreated, 0 = no growth, -100 = all killed). The note with it: 10 µM unless noted.
For `O=[N+]([O-])c1cccc(N=Cc2ccccc2)c1`, the growth is 106%.
Under `Cc1ccc(-c2nc3ccccc3c(=O)n2/N=C/c2cccc3ccccc23)cc1` stands 80.9%.
In the case of `O=c1oc2ccc3ccccc3c2cc1-c1ccnc2[nH]c(=S)[nH]c(=O)c12`, the growth is 97.1%.
Take `c1ccc(-c2nc(N3CCOCC3)c3c4c(sc3n2)CCCCCC4)nc1`: the growth was 57.4%.
For `CCCC(=O)N1CCCCC1CC` (stereo unspecified) the value was 102%; for `COc1ccccc1NC(=O)OCC12COCN1COC2`, 101%.

(Values after PubChem BioAssay (NCI).)
